Results reported in PubChem BioAssay AID1259245 (Vanderbilt High Throughput Screening Facility, 2017).
The whole screen tested about 40,000 compounds, of which about 1,400 (3.5%) were called active.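 How the source made its calls: active means any of four per-well response measures lying three or more SD from its plate-wide compound average, in either direction; inactive means the rest, inconclusive results apart.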 The entries come from a sample that favours actives as a whole.

Biological target: Voltage-dependent calcium channel gamma-2 subunit (Mus musculus) + Glutamate receptor 2 (Rattus norvegicus) (UniProt O88602+P19491)
Test: modulators of GluA2-stargazin AMPA receptor complexes, primary screen, cell-based, membrane potential dye (AID 1259245)
Settings: HEK293 GluA2+stargazin, membrane potential dye (FDSS), glutamate EC50, at 30 µM, hits were called plate by plate, in both directions; compound max-min signal: compound-alone response (agonism); glutamate slope, % of max: measured here: glutamate response slope, % max

Voltage-dependent calcium channel gamma-2 subunit (Mus musculus) + Glutamate receptor 2 (Rattus norvegicus), sequence (O88602 whole entry, looked up): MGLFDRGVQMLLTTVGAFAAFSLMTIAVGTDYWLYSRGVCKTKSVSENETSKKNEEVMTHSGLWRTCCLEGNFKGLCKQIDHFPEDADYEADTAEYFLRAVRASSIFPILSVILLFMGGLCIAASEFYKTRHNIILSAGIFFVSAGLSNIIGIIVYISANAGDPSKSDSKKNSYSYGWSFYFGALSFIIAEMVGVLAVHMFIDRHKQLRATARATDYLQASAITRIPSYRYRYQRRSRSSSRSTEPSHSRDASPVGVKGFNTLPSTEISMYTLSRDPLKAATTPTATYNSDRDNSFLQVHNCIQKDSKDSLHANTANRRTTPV
Voltage-dependent calcium channel gamma-2 subunit (Mus musculus) + Glutamate receptor 2 (Rattus norvegicus), sequence (P19491 whole entry, looked up): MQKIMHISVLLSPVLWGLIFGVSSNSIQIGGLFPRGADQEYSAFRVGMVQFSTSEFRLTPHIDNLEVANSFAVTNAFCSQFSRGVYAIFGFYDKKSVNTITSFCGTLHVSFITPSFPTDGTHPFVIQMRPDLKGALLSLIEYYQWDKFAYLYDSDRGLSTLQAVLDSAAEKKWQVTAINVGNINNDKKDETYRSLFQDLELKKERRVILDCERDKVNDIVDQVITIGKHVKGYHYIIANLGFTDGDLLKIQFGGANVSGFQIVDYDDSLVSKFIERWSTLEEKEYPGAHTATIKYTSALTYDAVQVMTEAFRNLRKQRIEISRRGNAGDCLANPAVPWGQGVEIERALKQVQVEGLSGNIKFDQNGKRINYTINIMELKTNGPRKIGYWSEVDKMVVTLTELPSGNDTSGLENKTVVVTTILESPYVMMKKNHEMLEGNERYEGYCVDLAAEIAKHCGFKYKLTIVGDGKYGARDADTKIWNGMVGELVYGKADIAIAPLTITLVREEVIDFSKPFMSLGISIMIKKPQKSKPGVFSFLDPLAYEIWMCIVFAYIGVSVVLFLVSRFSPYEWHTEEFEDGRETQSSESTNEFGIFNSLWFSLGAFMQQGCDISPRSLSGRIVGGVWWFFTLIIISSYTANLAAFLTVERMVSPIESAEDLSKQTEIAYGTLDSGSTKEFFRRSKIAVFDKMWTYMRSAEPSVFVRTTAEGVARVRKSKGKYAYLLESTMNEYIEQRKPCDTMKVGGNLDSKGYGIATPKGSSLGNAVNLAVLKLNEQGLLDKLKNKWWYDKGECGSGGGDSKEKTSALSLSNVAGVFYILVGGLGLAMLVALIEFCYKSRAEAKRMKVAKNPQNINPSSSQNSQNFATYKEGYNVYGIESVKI

| SMILES | compound max-min signal | glutamate response, % of max | glutamate slope, % of max |
| --- | --- | --- | --- |
| CCOC(=O)CNC(=O)C(=O)c1c(C)[nH]c2ccccc12 | 0.14 | 51.3% (inactive) | 67.4% |
| Cc1nc2ccccn2c1C(=O)NCC(O)(c1ccccc1)C(F)(F)F (stereo not given) | 0.141 | 14.1% (inactive) | 49.7% |
| COc1cc(NS(=O)(=O)c2ccc(NC(=O)c3ccc(S(=O)(=O)N4CCOCC4)cc3)cc2)ncn1 | 0.0995 | 43.4% (inactive) | 72.4% |
| COc1cc(Cl)ccc1C(=O)NC1(c2nc(-c3ccsc3)no2)CCCCC1 | 0.0754 | 37.6% (inactive) | 63.1% |
| COCCNC(=O)Cn1cc(-c2nnc(C)o2)c2ccccc21 | 0.0888 | 38.9% (inactive) | 57.5% |
| CCCCN1CC(c2nc3ccccc3n2Cc2cc(C)ccc2C)CC1=O (stereo not given) | 0.12 | 83.9% (active) | 94.4% |
| O=c1oc2ccc(Cl)cc2cc1S(=O)(=O)c1ccccc1F | 0.0854 | 39.3% (inactive) | 60% |
| CCOC(=O)N1CCN(/C=C2\Oc3c(ccc(O)c3C)C2=O)CC1 | 0.132 | 21.6% (inactive) | 32.3% |
| COC(=O)c1ccc(NC(=O)CSc2ccc(NC(=O)c3ccco3)nn2)cc1 | 0.0425 | 23.1% (active) | 46.9% |
| CCNC(=O)CSc1nc(-c2ccccc2)c(NC(=O)CC2CCCC2)s1 | 0.0584 | 31.3% (inactive) | 44.8% |
| CCOC(=O)c1cn(CC(=O)Nc2ccc(C)cc2Cl)c2nc(C)ccc2c1=O | 0.132 | 31.9% (inactive) | 51% |
| COc1ccc(CC(=O)Nc2ccc3c(c2)N(S(=O)(=O)c2ccccc2)CCC3)cc1 | 0.0777 | 49% (inactive) | 74.3% |
| CC(O)(CNC(=O)/C=C/c1ccccc1)c1ccccc1 (stereo not given) | 0.0976 | 44.2% (inactive) | 61.2% |
| O=[N+]([O-])c1cccc(S(=O)(=O)NCC(c2cccs2)N2CCOCC2)c1 (stereo not given) | 0.129 | 23.5% (active) | 44.4% |
| COc1cccc(CNC(=O)C(=O)Nc2cc([N+](=O)[O-])ccc2C)c1 | 0.135 | 41.7% (inactive) | 61.5% |
| COc1ccc(S(=O)(=O)Nc2ccc3c(c2)CCCN3S(C)(=O)=O)cc1C | 0.0764 | 41% (inactive) | 56.8% |
| CCSc1nnc(-c2ccc(C)cc2)n1-c1ccccc1 | 0.0317 | 0.366% (inactive) | -1.02% |
| Cn1nnc2c(N3CCN(C(=O)c4cc5ccccc5o4)CC3)ncnc21 | 0.0567 | 24.9% (inactive) | 41.7% |
| Cc1cccc(Nc2ccc(N3CCN(S(=O)(=O)c4cccs4)CC3)nn2)n1 | 0.445 | 13.5% (active) | 21.9% |
| COc1ccc2sc(N(CC3CCCO3)C(=O)C3CCCC3)nc2c1 (stereo not given) | 0.117 | 20% (inactive) | 33.1% |
| COc1ccc(N2C(=O)/C(=C/c3ccncc3)SC2=S)cc1 | 0.061 | 31.6% (inactive) | 49.4% |
| Cn1cccc1C(CNC(=O)C(=O)Nc1ccccc1F)N1CCOCC1 (stereo not given) | 0.0712 | 30.1% (inactive) | 55% |
| CCSc1ccccc1C(=O)N1CCN(c2ccc(-c3ccccn3)nn2)CC1 | 0.198 | 34.1% (active) | 45% |
| CSc1ccc(CC(=O)Nc2nc(-c3nc4ccccc4s3)cs2)cc1 | 0.102 | 33% (inactive) | 57.3% |

| SMILES | compound max-min signal | glutamate response, % of max | glutamate slope, % of max |
| --- | --- | --- | --- |
| Cc1nc(NC(=O)c2ccc3c(c2)CCCC3)sc1C | 0.129 | 29.7% (inactive) | 50.6% |
| COc1ccc(-n2nc3c(c2NC(=O)C(=O)N2CCCCC2)CSC3)cc1 | 0.0721 | 33.6% (active) | 59.2% |
| CSc1cccc(NC(=O)Cn2c(=O)n(C3CC3)c(=O)c3nscc32)c1 | 0.107 | 26.5% (inactive) | 50.3% |
| O=C(Nc1ccc(N2CCCS2(=O)=O)cc1)c1ccc([N+](=O)[O-])cc1 | 0.0338 | 28.1% (inactive) | 51.8% |
| O=C(NC(=S)Nc1ccc(S(=O)(=O)N2CCOCC2)cc1)c1sc2ccccc2c1Cl | 0.0349 | 29.8% (inactive) | 52.2% |
| O=C(CCc1ccccc1)NCCS(=O)(=O)N1CCN(Cc2ccccc2)CC1 | 0.0536 | 24.3% (inactive) | 47.7% |
| Cc1nc(-c2cccs2)c(CCC(=O)NCc2ccc3c(c2)OCO3)s1 | 0.114 | 10.6% (active) | 25.8% |
| COc1ccc(OC)c2sc(N(CCN3CCOCC3)C(=O)c3cccs3)nc12 | 0.221 | 45.8% (inactive) | 65.3% |
| CN(C)S(=O)(=O)NCC#CCN1CCc2ccccc2C1 | 0.0659 | 38.5% (inactive) | 57.8% |
| O=C(CCn1ccc(=O)[nH]c1=O)N1CCN(c2ccc(-c3ccccn3)nn2)CC1 | 0.117 | 16.7% (inactive) | 21.1% |
| COc1ccc2c(=O)c(Oc3ccc(C(=O)N4CCN(c5ccccn5)CC4)cc3)c(C)oc2c1 | 0.0327 | 28.3% (active) | 56.7% |
| O=C(Nn1cnc2c(cnn2-c2cccc(Cl)c2)c1=O)c1ccc(-c2ccccc2)cc1 | 0.0867 | 36% (inactive) | 64% |
| CC(C)Oc1ccc(C(=O)Nc2ccc3oc(=O)ccc3c2)cc1 | 0.17 | 41.9% (inactive) | 61.4% |
| CCCC(CCC)C(=O)N1CCN(c2ncnc3c2nnn3-c2ccc(OC)cc2)CC1 | 0.0796 | 50.3% (inactive) | 57.2% |
| CC(C)Sc1ccc(C(=O)Nc2nc(-c3ccccn3)cs2)cc1 | 0.135 | -1.73% (active) | 2.45% |
| COc1ccc(-n2nnnc2SC(C)C(=O)Nc2ccccc2Cl)cc1 (stereo not given) | 0.0851 | 29.7% (inactive) | 55.7% |
| CCOc1ccc(-c2cc(=O)n(CCCC(=O)Nc3cc(C)ns3)cn2)cc1 | 0.074 | -0.752% (active) | 5.34% |
| O=C(/C=C/c1ccccc1)Nc1ccc(CC(=O)N2CCCC2)cc1 | 0.119 | 31.3% (inactive) | 65.4% |
| CCOC(=O)c1ccc(NC(=O)c2cccnc2)cc1 | 0.0638 | 27.5% (inactive) | 53.7% |
| O=C(NCc1ccc(Cl)cc1)C(=O)NCc1c(F)cccc1F | 0.122 | 54.4% (inactive) | 66.8% |
| Cc1cnc2c(c1NCCc1ccc(S(N)(=O)=O)cc1)c(=O)n(C)c(=O)n2C | 0.167 | 32.2% (active) | 50% |
| CCOc1ccc(-c2ccc(=O)n(CCCC(=O)Nc3cc(Cl)ccc3OC)n2)cc1 | 0.0223 | 14.7% (inactive) | 28.2% |
| CC(C)c1ccccc1NC(=O)Cc1csc(NC(=O)c2ccc(=O)[nH]c2)n1 | 0.062 | 20.3% (inactive) | 41.8% |
| Cc1ccc(C(=O)CSc2nccn(-c3ccc(Cl)cc3)c2=O)c(C)c1 | 0.0972 | 25.5% (inactive) | 43.4% |

| SMILES | compound max-min signal | glutamate response, % of max | glutamate slope, % of max |
| --- | --- | --- | --- |
| CCOC(=O)c1csc(NC(=O)c2cc(C)no2)n1 | 0.211 | 21.3% (active) | 37.1% |
| COc1ccc(NC(=O)C(=O)NCC2CCN(C)CC2)c(OC)c1 | 0.0817 | 43.1% (inactive) | 70.1% |
| Cc1nc2ccccc2c(=O)n1-c1cccc(NC(=O)CCC2CCCCC2)c1 | 0.0678 | 11% (inactive) | 28.2% |
| CCN(CC)C(=O)C(=O)c1cn(CC(=O)N2CCOCC2)c2ccccc12 | 0.0509 | 31.2% (inactive) | 53.3% |
| Cc1ccc(NC(=O)c2ccc(S(=O)(=O)N3CCCC3)cc2)c(C(=O)c2ccccc2)c1 | 0.117 | 44% (inactive) | 65.3% |
| O=C(NCCCN1CCCC1=O)C(=O)Nc1c2c(nn1-c1cccc(Cl)c1)CSC2 | 0.0244 | 21.6% (inactive) | 47% |
| O=C(Nc1cccc(N2CCCS2(=O)=O)c1)c1cccc(F)c1 | 0.0432 | 21.4% (inactive) | 45.7% |
| COc1ccc(NC(=O)CCc2sc(C)nc2-c2cccs2)cc1OC | 0.123 | 37.8% (inactive) | 60.9% |
| COc1ccc(NC(=O)CSc2nccn(-c3cccc(F)c3)c2=O)cc1Cl | 0.114 | 29.6% (inactive) | 46.8% |
| O=S(=O)(NC1(c2nc(-c3ccsc3)no2)CCCCC1)c1ccccc1 | 0.127 | 19.9% (active) | 36.2% |
| O=C(CCc1ccccc1)NCC1CCN(Cc2ccsc2)CC1 | 0.0535 | 10.8% (active) | 27.6% |
| COc1ccc(-c2cc3ccc4c(c3oc2=O)CN(C2CCS(=O)(=O)C2)CO4)cc1OC (stereo not given) | 0.083 | 20.7% (inactive) | 43.1% |
| CCCOc1ccc(N2CCN(C(=O)COc3ccc4ccccc4c3)CC2)nn1 | 0.0411 | 42.7% (inactive) | 61.1% |
| O=C(CCCS(=O)(=O)c1ccc(F)cc1)Nc1cccc2c1C(=O)NC2=O | 0.0985 | 41.1% (inactive) | 66.5% |
| COCc1cnc2c(c1SCc1ccc(Br)cc1)c(=O)n(C)c(=O)n2C | 0.0342 | 27% (inactive) | 47.1% |
| O=C(NC(C(=O)O)C12CC3CC(CC(C3)C1)C2)c1cc([N+](=O)[O-])ccc1Cl (stereo not given) | 0.0736 | 35.4% (inactive) | 56.5% |
| CCN1CC(c2nc3ccccc3n2Cc2ccccc2F)CC1=O (stereo not given) | 0.0186 | 31.3% (inactive) | 50% |
| COc1ccc2cc(CNc3ccccc3)c(=O)n(CC(=O)Nc3ccccc3OC)c2c1 | 0.0876 | -1.71% (active) | 4.4% |
| CCCOC(=O)CC1C(=O)NCCN1C(=S)NC(=O)c1cccc(Cl)c1 (stereo not given) | 0.102 | 20% (inactive) | 39.3% |
| CCc1cccc(CC)c1NC(=O)Cn1nc(-c2ccco2)c2sc(N3CCCCC3)nc2c1=O | 0.0682 | 31.2% (inactive) | 54.8% |
| Cn1nc(NC(=O)/C=C\c2ccc3c(c2)OCO3)c2c1NC(=O)CC2c1ccco1 (stereo not given) | 0.119 | 38.8% (inactive) | 66.5% |
| CCn1ccnc1N1CCN(C(=O)CCS(=O)(=O)c2ccccc2)CC1 | 0.0601 | 11.8% (inactive) | 23.3% |
